Assay results from PubChem BioAssay.
Values joined by “and” are separate entries in the source; they are usually repeats but may differ in a detail not shown here. Equal values may be shown once.

How the values were obtained:
[1] = tested on: Botulinum neurotoxin type F light chain protease (Clostridium botulinum); experiment: Botulinum neurotoxin type F light chain protease inhibition, multiplex microsphere flow cytometry, validation set (AID 588459); settings: multiplex microsphere protease substrate cleavage assay, at 10 µM, hits give high values
[2] = molecular target: Botulinum neurotoxin type A (Clostridium botulinum) (UniProt P0DPI0); experiment: BoNT/A light chain protease inhibitors, biochemical, multiplex microsphere flow cytometry, validation set (AID 588460); settings: at 10 µM, hits give high values
[3] = molecular target: Lethal factor (Bacillus anthracis) (UniProt P15917); experiment: Lethal factor protease inhibitors, Bacillus anthracis, multiplex microsphere cleavage assay, validation set (AID 588461); settings: flow cytometry, at 10 µM, hits give high values

Measured: inhibition

Chain of Lethal factor (Bacillus anthracis) (P15917 whole entry, looked up): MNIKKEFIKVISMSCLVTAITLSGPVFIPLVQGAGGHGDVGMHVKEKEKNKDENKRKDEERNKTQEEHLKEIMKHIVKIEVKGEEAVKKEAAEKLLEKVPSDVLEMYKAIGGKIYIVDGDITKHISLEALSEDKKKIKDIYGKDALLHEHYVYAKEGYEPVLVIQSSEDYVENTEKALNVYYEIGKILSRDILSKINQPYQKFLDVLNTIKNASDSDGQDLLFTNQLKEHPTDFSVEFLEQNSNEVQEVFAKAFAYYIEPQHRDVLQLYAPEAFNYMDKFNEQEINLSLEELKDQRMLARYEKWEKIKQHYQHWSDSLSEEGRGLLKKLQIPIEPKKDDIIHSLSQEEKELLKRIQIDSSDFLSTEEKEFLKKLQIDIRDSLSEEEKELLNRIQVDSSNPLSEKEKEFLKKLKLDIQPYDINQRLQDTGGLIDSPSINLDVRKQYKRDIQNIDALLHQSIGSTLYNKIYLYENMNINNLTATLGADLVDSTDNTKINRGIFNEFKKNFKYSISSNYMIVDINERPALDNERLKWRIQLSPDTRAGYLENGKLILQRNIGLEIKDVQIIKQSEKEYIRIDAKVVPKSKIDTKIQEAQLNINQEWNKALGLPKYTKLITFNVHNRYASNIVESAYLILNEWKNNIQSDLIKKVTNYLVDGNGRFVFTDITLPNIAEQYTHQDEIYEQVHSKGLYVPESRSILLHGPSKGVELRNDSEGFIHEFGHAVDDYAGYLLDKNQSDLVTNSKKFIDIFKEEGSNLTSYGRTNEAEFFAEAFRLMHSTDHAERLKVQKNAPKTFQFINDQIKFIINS
Chain of Botulinum neurotoxin type A (Clostridium botulinum) (P0DPI0 whole entry, looked up): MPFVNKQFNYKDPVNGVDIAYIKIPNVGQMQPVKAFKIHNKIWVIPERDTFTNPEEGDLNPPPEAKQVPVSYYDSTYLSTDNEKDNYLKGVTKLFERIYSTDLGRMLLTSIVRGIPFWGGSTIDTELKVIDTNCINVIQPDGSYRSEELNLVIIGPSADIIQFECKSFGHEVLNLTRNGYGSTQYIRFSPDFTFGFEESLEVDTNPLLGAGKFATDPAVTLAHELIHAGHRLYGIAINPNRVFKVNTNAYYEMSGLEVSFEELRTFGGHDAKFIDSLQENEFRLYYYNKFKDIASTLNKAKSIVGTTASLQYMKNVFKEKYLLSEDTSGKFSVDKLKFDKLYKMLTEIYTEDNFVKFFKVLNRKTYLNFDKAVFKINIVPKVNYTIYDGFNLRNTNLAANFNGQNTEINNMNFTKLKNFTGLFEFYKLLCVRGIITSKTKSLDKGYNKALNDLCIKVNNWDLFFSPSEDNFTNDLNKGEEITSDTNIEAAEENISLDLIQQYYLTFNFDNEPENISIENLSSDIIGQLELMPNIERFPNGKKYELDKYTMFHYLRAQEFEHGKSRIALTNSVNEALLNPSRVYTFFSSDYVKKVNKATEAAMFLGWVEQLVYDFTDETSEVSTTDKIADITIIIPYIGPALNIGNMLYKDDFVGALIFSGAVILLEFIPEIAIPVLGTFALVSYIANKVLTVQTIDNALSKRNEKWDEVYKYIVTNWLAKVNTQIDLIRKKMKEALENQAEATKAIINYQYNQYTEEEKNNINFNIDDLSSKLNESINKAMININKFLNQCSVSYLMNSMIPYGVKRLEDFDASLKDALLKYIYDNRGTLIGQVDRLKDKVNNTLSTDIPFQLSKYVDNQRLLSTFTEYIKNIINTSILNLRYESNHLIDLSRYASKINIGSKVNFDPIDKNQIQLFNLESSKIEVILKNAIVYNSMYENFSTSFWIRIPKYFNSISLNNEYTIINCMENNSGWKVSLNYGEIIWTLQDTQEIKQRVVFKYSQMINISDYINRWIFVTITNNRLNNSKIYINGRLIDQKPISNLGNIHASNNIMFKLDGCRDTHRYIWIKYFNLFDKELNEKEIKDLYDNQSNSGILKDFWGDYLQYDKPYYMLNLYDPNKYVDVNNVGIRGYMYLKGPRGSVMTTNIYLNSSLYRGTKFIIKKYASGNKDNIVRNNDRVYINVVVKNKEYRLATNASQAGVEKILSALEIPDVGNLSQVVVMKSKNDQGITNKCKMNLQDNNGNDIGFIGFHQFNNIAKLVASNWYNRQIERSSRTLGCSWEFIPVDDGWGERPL

CC(=O)OCC(=O)[C@@]1(OC(C)=O)[C@@H](C)C[C@H]2[C@@H]3C[C@H](F)C4=CC(=O)C=C[C@]4(C)[C@@]3(F)[C@@H](O)C[C@@]21C
inactive: [1] 1.6% | [2] 0.4% | [3] -0.9%

Nc1nc2ccc(OC(F)(F)F)cc2s1
inactive: [1] 0.4% | [2] -0.1% | [3] 1.8%

Cc1ccc(N(CC2=NCCN2)c2cccc(O)c2)cc1
inactive: [1] -1.3% and 3.1% and -7.5% | [2] -1.3% and -1.2% and -1.7% | [3] -2.4% and -9.5% and -5.2%

CC(NC(=O)c1ccc(N2CCNCC2)c([N+](=O)[O-])c1)C12CC3CC(CC(C3)C1)C2 (centres undefined)
inactive: [1] 0.1% | [2] -0.6% | [3] -5.2%

C[C@]12CCC3C(CC=C4C[C@@H](O)CC[C@@]43C)C1CCC2[C@]1(C)CCC(=O)O1 (some centres undefined)
inactive: [1] 0.6% | [2] -0.3% | [3] -5.1%

Cc1ccc2c(c1)C1(C(=O)N2)N2CCCC2C(C(=O)c2ccc3ccccc3c2)C12C(=O)Nc1ccccc12 (centres undefined)
inactive: [1] 0% | [2] -1% | [3] -10%

O=C(CCCN1C(=O)/C(=C\c2cccc(Br)c2)SC1=S)Nc1cccnc1
inactive: [1] -1.7% | [2] -0.3% | [3] 2.4%

CCO/C([O-])=N/c1c[n+](N2CCOCC2)no1
inactive: [1] 0.3% | [2] 0.5% | [3] -5.4%
